According to PubChem BioAssay AID485341 (National Center for Advancing Translational Sciences (NCATS), 2010):
Among all 330,000 compounds or so, about 1,700 (0.52%) were called active. Where a call stands in place of a potency, no number is given. The sample holds actives, similar compounds and a random draw of the others, so the mix is not that of the screen. A number with no mark means an inactive call. Calls follow the shape of the dose curve; as a rule, active = well fitted inhibition curve with a large enough effect; inconclusive = small, poorly fitted or top-dose-only effect; inactive = no such curve, though single readings can be large or run the other way.

target: Beta-lactamase (Escherichia coli (strain K12)) (UniProt P00811); experiment: qHTS Inhibitors of AmpC Beta-Lactamase (assay without detergent); conditions: AmpC nitrocefin hydrolysis, absorbance 480 nm, 0.0001% Triton; series mostly up to 57.1 µM; also: nearly all actives have a fitted effect of over 20% in size
Sequence (P00811 whole entry, looked up): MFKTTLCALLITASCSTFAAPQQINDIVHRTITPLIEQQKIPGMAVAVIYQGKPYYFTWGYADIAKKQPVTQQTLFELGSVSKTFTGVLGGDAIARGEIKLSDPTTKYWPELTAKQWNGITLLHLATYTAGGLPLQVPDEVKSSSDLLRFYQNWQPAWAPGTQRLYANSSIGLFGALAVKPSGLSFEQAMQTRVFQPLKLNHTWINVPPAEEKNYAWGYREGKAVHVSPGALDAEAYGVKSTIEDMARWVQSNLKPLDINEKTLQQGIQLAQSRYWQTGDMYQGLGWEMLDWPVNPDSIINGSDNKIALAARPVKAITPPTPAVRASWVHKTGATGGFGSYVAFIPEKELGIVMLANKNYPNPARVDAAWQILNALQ
In short: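 20 mM phosphate pH 7.0 + 0.01% (detergent screen) or 0.0001% Triton X-100; 5.3 nM AmpC reagent; cpd preinc 15 min RT; nitrocefin (800 uM stock) to start; A480 q20 s × 4 min; Activity was normalised to no-enzyme and no-compound control wells.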
Potency is read from the fitted curve at half-maximal effect.

SMILES | Potency | activity change, negative = inhibition
O=C1CCC(=O)N(c2ccccc2)N1 | inactive | –
O=C(COC(=O)/C=C/c1cccs1)NC1CCCCC1 | inactive | –
Cc1ccc(C(=O)NNC(=O)CSc2nnc3ccccn23)cc1 | inactive | –
O=c1oc2ccccc2c(CNc2ccccc2)c1[N+](=O)[O-] | inactive | –
O=C1OC(OC(=O)c2ccccc2Br)C(N2CCOCC2)=C1Cl (configuration not stated) | 4.47 µM (active) | –
COc1ccc(C(CC(=O)c2ccccc2)S(=O)(=O)c2ccccc2)cc1 (configuration not stated) | inactive | –
COCCN(CCOC)S(=O)(=O)c1ccc(C(=O)Nc2nc3c(s2)CCc2ccccc2-3)cc1 | inactive | –
Cc1ccc(N2C(=O)C3N=NN(CC(=O)N4N=C(c5cccc6ccccc56)CC4c4ccccc4)C3C2=O)cc1 (configuration not stated) | inactive | –
CCN=C1SC(CC(=O)Nc2ccc(C)cc2)C(=O)N1CC (configuration not stated) | inactive | –
CCN(C(=O)COC(=O)C1CCN(S(=O)(=O)c2ccc(C)c(C)c2)CC1)C1CCS(=O)(=O)C1 (configuration not stated) | inactive | –
CCOC(=O)C1C(c2ccc(O)cc2)NC(=O)NC1(O)C(F)(F)F (configuration not stated) | inactive | –
CCCC(CNC(=O)COC(=O)C1=NNC(=O)CC1)c1ccc(Cl)cc1Cl (configuration not stated) | inactive | –
CCc1ccc(C(=O)NN=C2CCCCCC2)s1 | inactive | –
Cc1ccc(CNC(=O)CCNS(=O)(=O)c2cccc3nonc23)cc1 | inactive | –
CCN(CC(=O)Nc1ccc(Cl)c(S(=O)(=O)N(C)C)c1)Cc1nc2ccccc2c(=O)[nH]1 | inactive | –
O=C(CCc1ccccc1Cl)Nc1ccc(S(=O)(=O)Nc2nccs2)cc1 | inactive | –
Cc1nc(SCC(=O)N2CCc3ccccc3C2)c2c(C)c(C)sc2n1 | 0.158 µM (active) | –
CSCC[C@H](NC(=O)N1CCn2c1nc1ccccc12)C(=O)NCc1ccc2c(c1)OCO2 | inactive | –
COC(=O)c1ccc(COc2ccc(C#N)cc2)o1 | inactive | –
CC1(C)C2CC=C(/C=N/NC(=O)c3ccc(Cl)cc3)C1C2 (configuration not stated) | 11.2 µM (active) | –
COc1ccccc1CNC(=O)C1CCCN(S(=O)(=O)c2cccc3cccnc23)C1 (configuration not stated) | 22.4 µM (active) | –
CC(C)CN(C(=O)COC(=O)c1ccc(Cl)c(N)c1)c1c(N)n(Cc2ccccc2)c(=O)[nH]c1=O | 28.2 µM (active) | –
O=c1cc(O)nc(SCc2ccccc2Cl)[nH]1 | 3.16 µM (active) | –
O=C(c1cc2cc(Br)cc(Br)c2oc1=O)N1CCOCC1 | inactive | –
CCCOC(=O)c1[nH]c2c(c1C)C(=O)CC(c1cccs1)C2 (configuration not stated) | inactive | –
O=C(COC(=O)c1ccccc1SCC(=O)NC1CCCCC1)NC1CCCCC1 | inactive | –

SMILES | Potency | activity change, negative = inhibition
CC(C)C(=O)Nc1nnc(Sc2ccc(N(C)C)cc2)s1 | inactive | –
COC(=O)Nc1ccc(S(=O)(=O)N2CCN(CCN3C(=O)C4C5C=CC(C5)C4C3=O)CC2)cc1 (configuration not stated) | inactive | –
Cn1c(=O)n(C)c2cc(NS(=O)(=O)c3ccc(F)cc3)ccc21 | – | -28.5% [at 2.29 µM]
Nc1cc(N2CCCCCC2)c2nonc2c1[N+](=O)[O-] | inactive | –
CCCn1nc2cc(C(=O)NCc3ccccc3)ccc2c1OCC | inactive | –
CN(C)S(=O)(=O)c1ccc(NC(=O)COC(=O)c2n[nH]c3ccccc23)cc1 | inactive | –
CCOc1c2ccc(C(=O)NCc3ccc(OC(F)(F)F)cc3)cc2nn1C | inactive | –
Cc1oc2nc(SCC(=O)Nc3ccc(S(N)(=O)=O)cc3)nc(NC(=O)c3ccccc3)c2c1C | inactive | –
COc1ccccc1NC(=O)CSc1nnc(Cc2cccn2C)n1-c1ccc(F)cc1 | 1.41 µM (active) | –
COCCCNC(=S)N1CCN(c2nc(-c3cccc(OC)c3)cs2)CC1 | inactive | –
CC(C)N(c1ccccc1)c1ncnc(NCCC(=O)O)c1[N+](=O)[O-] | 0.316 µM (active) | –
O=C(O)CCCC(=O)Nc1ccc(Oc2cccc(C(F)(F)F)c2)nc1 | inactive | –
CC(C)C(=O)N1CC(=O)Nc2ccc(F)cc2C1c1ccc(F)cc1 (configuration not stated) | inactive | –
CC(C)(C)C(=O)N(Cc1ccccc1)c1ccccn1 | inactive | –
Cc1cc(O)c(C(=O)/C=C/c2c(F)c(F)c(F)c(F)c2F)c(=O)o1 | 11.2 µM (active) | –
C=CCC1=C/C(=C\c2c(N)n3nc(CC(=O)N4CCOCC4)sc3nc2=O)C=C(OC)C1=O | inactive | –
Cc1cc(=O)[nH]c(SCc2cccc(F)c2)n1 | inactive | –
N#Cc1ccccc1Sc1ccccc1C(=O)OCC(=O)NC1CCCCC1 | 35.5 µM (active) | –
Nc1c(N(CCCO)C(=O)C2CCCC2)c(=O)[nH]c(=O)n1Cc1ccccc1 | inactive | –
NS(=O)(=O)c1ccc(CNC(=O)c2cccc(Oc3ccccc3)c2)cc1 | inactive | –
CN(c1ccccn1)c1ncnc2[nH]ncc12 | inactive | –
CCn1c(SCCC(C)C)nnc1-c1c[nH]c2ccccc12 | inactive | –
Cc1ncn2cc(-c3ccc(Cl)cc3Cl)[nH]c(=O)c12 | inactive | –
CC(=O)N1CCN(S(=O)(=O)c2c(F)cc(F)c(Cl)c2F)CC1 | inactive | –
COC(=O)[C@]1(Cc2ccccc2)N[C@H](CN(C)S(=O)(=O)c2ccc(OC(F)(F)F)cc2)[C@@H]2C(=O)N(Cc3ccccc3)C(=O)[C@@H]21 | inactive | –
O=C(CSc1nnc2scc(-c3ccc(F)cc3)n12)NCc1ccco1 | inactive | –

SMILES | Potency | activity change, negative = inhibition
CCOC(=O)/C(=N\Nc1cc(Cl)ccc1Cl)N1CCN(C)CC1 | inactive | –
C=C(C)Cn1c(N2CCN(CC)CC2)nc2c1c(=O)[nH]c(=O)n2C | inactive | –
COc1cccc(CNC(=O)CN(C)S(=O)(=O)c2ccc3c(c2)c(=O)n(C)c(=O)n3C)c1 | inactive | –
O=C(COC(=O)c1cc(=O)[nH]c2ccccc12)Nc1nc(-c2cccc(Br)c2)cs1 | 14.1 µM (active) | –
COc1ccc(CCNC(=O)C(=O)NCC2CCCN2S(=O)(=O)c2cccs2)cc1OC (configuration not stated) | 31.6 µM (active) | –
O=C(O)C1CCCN(S(=O)(=O)c2cccc3cccnc23)C1 (configuration not stated) | inactive | –
CCn1c(SCC(=O)Nc2ccc(OC)c(OC)c2)nnc1-c1c[nH]c2ccccc12 | 0.631 µM (active) | –
COC(=O)C1=C(Nc2ccc(OC)cc2)C=C(C)C(C(=O)OC)C1c1ccc(C)cc1 (configuration not stated) | inactive | –
CCOC(CNC(=O)C(=O)NCC(c1ccco1)N1CCN(c2ccc(OC)cc2)CC1)OCC (configuration not stated) | inactive | –
O=C(O)CCCN1C(=O)c2ccccc2Sc2ncccc21 | inactive | –
Cc1ccccc1-c1nc(CS(=O)(=O)CC(=O)N2CCc3ccccc3C2)c(C)o1 | 11.2 µM (active) | –
C=CS(=O)c1sc(Cl)c(N2CCOCC2)c1[N+](=O)[O-] (configuration not stated) | inactive | –
O=C(CN1C(=O)/C(=C\c2ccc(C(F)(F)F)cc2)Sc2ccccc21)NCc1ccco1 | 10 µM (active) | –
O=C(CSC(=S)N1CCOCC1)c1cc(Br)cc(Br)c1O | 20 µM (active) | –
COc1ccc(NC(=O)CSc2nc(C)cs2)cc1 | inactive | –
CC(C)c1nc2sc3c(c2c(=O)n1N)CC(C)(C)OC3 | inactive | –
COC(=O)c1ccc(NC(=O)CSc2nnc(Cc3cccn3C)n2-c2ccc(F)cc2)cc1 | inactive | –
CC(=O)NCc1ccc(-c2csc(NC(=O)CCCc3nc4ccccc4c(=O)[nH]3)n2)cc1 | inactive | –
CCCCN(C(=O)C1CCC1)c1c(N)n(Cc2ccccc2)c(=O)[nH]c1=O | inactive | –
O=C(NCC(c1ccco1)N1CCc2ccccc2C1)c1ccccc1Cl (configuration not stated) | inactive | –
COc1ccc(-c2cc(C(=O)N(C)CC(=O)Nc3ccccc3Cl)c3ccccc3n2)cc1OC | inactive | –
CC[C@]12c3[nH]c4ccc(Cl)cc4c3CCN1C(=O)[C@@H](CC(=O)NCCN1CCOCC1)C[C@@H]2C(=O)N1CCN(C(=O)C2CC2)CC1 | inactive | –
Cc1cc2ncn(CCCCOc3ccccc3)c2cc1C | inactive | –
O=S(=O)(c1ccc(Cl)s1)N1CCC2(CC1)OCCO2 | inactive | –
COc1ccc(-n2c(SCC(=O)NCc3ccco3)nnc2-c2c[nH]c3ccccc23)cc1 | 3.55 µM (active) | –
O=C(NCc1ccccc1Cl)C(=O)NCC1CCCN1S(=O)(=O)c1cccs1 (configuration not stated) | inactive | –

SMILES | Potency | activity change, negative = inhibition
C=CCNCCCCOc1ccccc1 | inactive | –
CN(C)CCN(Cc1ccccc1)S(=O)(=O)c1csc(C(N)=O)c1 | inactive | –
O=C(CSc1nnc(-c2c[nH]c3ccccc23)n1-c1ccc(F)cc1)NCc1ccco1 | inactive | –
O=c1cc(CO)oc(C(Nc2cccc(C(F)(F)F)c2)c2ccccn2)c1O (configuration not stated) | inactive | –
CC(=O)C1C(c2ccc(Cl)cc2)NC(=O)NC1(O)C(F)(F)F (configuration not stated) | 44.7 µM (active) | –
O=C(COC(=O)c1ccccc1Cl)NC1CCCCCCC1 | inactive | –
O=C(CSc1ccccc1)Nc1cccc(S(=O)(=O)N2CCCCC2)c1 | inactive | –
CCOC(=O)C1CCCN(C(=O)CSc2nnc3nc(C)cc(C)n23)C1 (configuration not stated) | inactive | –
COc1ccc(-c2nc(CCNC(=O)c3ccc(Br)o3)cs2)cc1 | 44.7 µM (active) | –
O=C1CCN(Cc2ccc([N+](=O)[O-])cc2)CCN1[C@H](CO)Cc1ccccc1 | inactive | –
COc1cc(OC)cc(C(=O)NNC(=O)CNC(=O)c2ccc(Br)o2)c1 | inactive | –
Cn1c(O)c(C=Nc2ccc3c(c2)CCC3)c(=O)n(C)c1=O | inactive | –
O=C(CSC(=S)N1CCOCC1)c1ccccc1 | inactive | –
CC1CN(Cc2nc3c(c(=O)n(C)c(=O)n3C)n2Cc2cccc(Cl)c2)CC(C)O1 (configuration not stated) | 44.7 µM (active) | –
COc1ccc(CNC(=O)CN2C(=O)NC3(CCCc4sccc43)C2=O)cc1 (configuration not stated) | inactive | –
O=C(CN1CCCC1)Nc1sc2c(c1C(=O)Nc1ccccc1)CCCC2 | inactive | –
CC(=O)Nc1ccc(NC(=O)CSc2nnc(COc3ccccc3C)n2CC2CCCO2)cc1 (configuration not stated) | inactive | –
CCN(CC)S(=O)(=O)c1ccc(CNC(=O)CN2C(=O)NC3(CCc4ccccc43)C2=O)cc1 (configuration not stated) | inactive | –
Cc1ccc2c(c1)C(c1ccccc1)N(C(=O)c1ccc(F)cc1)CC(=O)N2 (configuration not stated) | inactive | –
Cn1nccc1/C=N\NC(=O)c1ccc(Cl)cc1 | inactive | –
O=S(=O)(NCc1ccco1)c1cnc(Cl)c(Cl)c1 | inactive | –
Cc1c(C(=O)N(C)CCc2cnn(C)c2)oc2c(F)cccc12 | inactive | –
CC1CCN(C(=O)/C(=C\c2ccccc2F)NC(=O)c2ccccc2)CC1 | inactive | –
CCOc1ccc(N2C(=O)CN(c3cccc4ccccc34)C2=S)cc1 | 10 µM (active) | –
